# Source: the supplement of paper PMC3334620
# The full ranking holds about 33,000 sequences; the median of “E-score (-0.5 to 0.5)” is about -0.035, and the highest 2% start at about 0.34. Shown is part of a subset that was picked to be rich in the highest values.
# Target: T1, Mot3 (UniProt P54785)
# T1 sequence: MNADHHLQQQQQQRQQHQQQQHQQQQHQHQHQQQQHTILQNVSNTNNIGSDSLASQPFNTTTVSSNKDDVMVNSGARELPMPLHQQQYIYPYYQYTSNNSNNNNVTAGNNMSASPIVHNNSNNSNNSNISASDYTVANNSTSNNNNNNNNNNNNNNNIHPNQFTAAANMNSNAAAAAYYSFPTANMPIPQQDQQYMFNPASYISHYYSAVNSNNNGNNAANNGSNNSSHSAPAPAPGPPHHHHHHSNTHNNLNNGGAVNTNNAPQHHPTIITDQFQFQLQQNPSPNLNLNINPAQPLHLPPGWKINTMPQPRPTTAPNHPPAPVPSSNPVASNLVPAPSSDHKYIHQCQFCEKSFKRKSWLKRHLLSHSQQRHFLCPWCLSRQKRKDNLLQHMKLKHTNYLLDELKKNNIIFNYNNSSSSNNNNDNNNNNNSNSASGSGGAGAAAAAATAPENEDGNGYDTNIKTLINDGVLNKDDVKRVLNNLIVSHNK
# Test: PBM E-score (8-mer binding enrichment) (E-score (-0.5 to 0.5)); higher = stronger / more preferred TF binding
# Details: protein concentration: 200 nM; construct: GST-full length
# Protocol: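 Universal 'all 10-mer' protein binding microarrays (Agilent AMADID 015681) probed with GST-tagged S. cerevisiae TFs (full-length or DBD) made by in vitro transcription/translation (PURExpress), about 100-200 nM. Bound TF was detected with fluorescent anti-GST. Each ungapped 8-mer (which stands for itself and its reverse complement) is scored by the PBM enrichment score (E-score), a modified Wilcoxon-Mann-Whitney statistic from -0.5 to +0.5, computed with the Universal PBM Analysis Suite. Scale: above 0.35 generally sequence-specific binding.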
row,Sequence,PBM E-score
1,ACTAGGTG,0.125
2,ACAGGCCA,0.296
3,TCGGTCCA,-0.0654
4,AGCGTAAA,0.12
5,ACCCCCTA,-0.298
6,GCGCGTAA,0.34
7,TAACATAA,0.341
8,GGCTAATA,-0.151
9,GGCCCTAC,-0.281
10,GCAGGAAC,0.463
11,AAACATGA,0.327
12,GCGTGTCC,0.0864
13,TAGCGGAA,-0.15
14,CCAGGTAC,0.238
15,TAAACCTA,-0.01
16,GCTTACAA,0.197
17,GATAGGCA,0.473
18,GTGTTGTA,0.283
19,AATCAAGC,-0.177
20,CAGGTCGA,0.148
21,CTAGCACC,-0.0791
22,TTGCCCAA,0.111
23,ACCGGTGA,-0.16
24,AGGCAACA,0.482

row,Sequence,PBM E-score
1,AGAAGGCA,0.475
2,CAATTACC,0.12
3,GCACACCA,0.143
4,AGCACCGG,-0.32
5,AGCCTCAA,-0.265
6,ATCTACAC,0.375
7,AGGAAGCG,-0.0464
8,TAGGCAGA,0.136
9,CAGGAGGC,-0.0461
10,CAGCGAGG,-0.276
11,ATCAACGC,0.194
12,GCGCCAGC,0.128
13,TGAGGAAA,0.0921
14,GTGTATAA,0.343
15,GCGGGTCA,0.0734
16,ACTGGTGG,-0.246
17,CCGTTAAG,-0.0319
18,CGTACATA,0.305
19,GCCTTAAA,0.349
20,ACAACGAT,0.155
21,CTATACAC,0.254
22,AATAGGCT,0.161
23,AACATTTA,0.244
24,CAGGTCGC,-0.225

row,Sequence,PBM E-score
1,AGCAGGCA,0.483
2,CTGCCTGA,0.223
3,ATCAGGCG,0.0225
4,ACGCTTCC,-0.0948
5,CAGACCGG,-0.14
6,GTCGCAAA,0.0742
7,CTGTAACA,0.182
8,AGGGACTG,-0.226
9,ACATGAAC,0.256
10,ATCTTGGG,-0.157
11,GCACCTCC,-0.215
12,ACACTCCA,-0.141
13,AACCTGAG,-0.0479
14,CCGCCTAC,-0.166
15,AAGCGCAG,-0.124
16,AGGGCAAG,0.13
17,CACACGAA,0.165
18,CCGTTGAG,-0.213
19,GGTGACAA,-0.12
20,ATTTTTAC,0.34
21,CCCTACAC,0.187
22,GCAGCCTA,-0.0663
23,AAACGCAC,0.0986
24,CCATGTCG,0.247

row,Sequence,PBM E-score
1,GACTTAGA,-0.164
2,AGGCGAAC,-0.0626
3,ATACATGC,0.361
4,CTGCCTCC,-0.215
5,TAACATGA,0.363
6,ACCTCTCC,-0.144
7,ATCCTGCG,0.0225
8,ACGATCTC,-0.198
9,CAGGAAAA,0.427
10,ATGGCCAT,-0.171
11,CGAGAGAG,-0.145
12,ATCGAAAG,-0.0284
13,ATGTTAAG,0.37
14,TAGGGAAA,-0.0198
15,GAGAAGTA,-0.0782
16,CCCCACGG,-0.224
17,AGGGACCA,-0.201
18,TCTAGACA,0.167
19,CTCCCTTA,-0.018
20,AGAGACGA,-0.246
21,AACATGAG,0.277
22,AGCTAACC,-0.152
23,AAGCGTAA,0.0617
